Bioassay records deposited in PubChem BioAssay by several laboratories.
HSF-1 act = increases HSF-1 driven luciferase reporter signal; activation, % at 9 µM; actives 1.7% (n = 300,000); AID 504408; NIH3T3-HGL HSF-1 luciferase reporter, MG132, 8 h; 100% = twice DMSO control signal;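 active = mean replicate activation of at least 50% with a set share of replicates each reaching 50%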
pCIP destab = p/CIP protein destabilization; Q05BA5; F442A p/CIP-EGFP cells, EGFP fluorescence, 16 h; decrease of EGFP signal, % at 10 µM; actives 0.01% (n = 290,000); AID 1984;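 active = EGFP signal decrease of at least 30% at 10 µM or well 3 SD below plate mean, unless failing retest; inactive = the rest, including hits failing retest or dose response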
Target sequence (Q05BA5 1-1403): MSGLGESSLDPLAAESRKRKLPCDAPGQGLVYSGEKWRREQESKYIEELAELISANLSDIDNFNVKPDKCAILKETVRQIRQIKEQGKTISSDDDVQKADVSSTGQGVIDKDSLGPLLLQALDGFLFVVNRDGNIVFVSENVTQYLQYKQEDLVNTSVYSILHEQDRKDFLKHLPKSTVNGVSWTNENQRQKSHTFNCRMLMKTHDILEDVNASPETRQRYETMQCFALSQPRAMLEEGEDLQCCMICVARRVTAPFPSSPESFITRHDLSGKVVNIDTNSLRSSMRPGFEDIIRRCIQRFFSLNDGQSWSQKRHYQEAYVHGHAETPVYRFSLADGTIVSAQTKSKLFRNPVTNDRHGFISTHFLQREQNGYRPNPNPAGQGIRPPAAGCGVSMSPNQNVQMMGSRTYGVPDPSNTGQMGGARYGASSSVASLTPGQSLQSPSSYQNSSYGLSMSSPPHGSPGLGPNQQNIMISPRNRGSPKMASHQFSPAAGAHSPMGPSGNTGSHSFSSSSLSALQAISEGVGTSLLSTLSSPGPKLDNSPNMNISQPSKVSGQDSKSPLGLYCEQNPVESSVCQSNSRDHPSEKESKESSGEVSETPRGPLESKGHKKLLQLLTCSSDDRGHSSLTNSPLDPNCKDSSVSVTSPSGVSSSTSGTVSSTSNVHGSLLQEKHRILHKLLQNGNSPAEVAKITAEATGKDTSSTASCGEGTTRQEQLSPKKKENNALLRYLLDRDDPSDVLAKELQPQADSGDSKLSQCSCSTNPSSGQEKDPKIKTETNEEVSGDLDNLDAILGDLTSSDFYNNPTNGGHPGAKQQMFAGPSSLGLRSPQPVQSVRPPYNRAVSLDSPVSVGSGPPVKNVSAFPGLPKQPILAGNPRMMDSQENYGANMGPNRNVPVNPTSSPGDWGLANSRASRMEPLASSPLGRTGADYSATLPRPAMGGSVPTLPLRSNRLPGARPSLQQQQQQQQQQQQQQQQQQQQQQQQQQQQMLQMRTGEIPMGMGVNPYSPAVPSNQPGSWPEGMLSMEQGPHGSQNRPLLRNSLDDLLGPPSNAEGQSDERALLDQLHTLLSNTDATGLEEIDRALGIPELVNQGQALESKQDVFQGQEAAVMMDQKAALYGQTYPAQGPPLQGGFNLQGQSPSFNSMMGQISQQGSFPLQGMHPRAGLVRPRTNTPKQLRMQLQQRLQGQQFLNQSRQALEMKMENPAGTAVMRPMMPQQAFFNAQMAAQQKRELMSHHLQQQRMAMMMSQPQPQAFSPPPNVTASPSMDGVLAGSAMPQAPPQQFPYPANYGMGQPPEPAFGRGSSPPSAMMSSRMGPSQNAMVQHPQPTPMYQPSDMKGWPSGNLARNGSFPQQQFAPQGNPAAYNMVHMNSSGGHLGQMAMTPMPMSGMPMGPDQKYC
Hsp70 act = Hsp70 transcriptional activation, primary screen; actives 0.04% (n = 200,000); HeLa Hsp70 promoter luciferase reporter, luminescence; scaled: vehicle 0, proteasome-inhibitor control 100%; activation, % at 10 µM;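 active = activation above the mean across all tested compounds plus 3 SD, cutoff set per campaign, cut at about 5.5% in these data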
HSP90 inh = inhibitors of HSP90 luciferase refolding in rabbit reticulocyte lysate; luciferase refolding luminescence, 3 h; inhibition, % at 5.6 µM; actives 0.91% (n = 290,000); AID 1789;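 active = inhibition above the screen-wide mean plus 3 SD, computed separately per campaign, cut at about 16% in these data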;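 note: inhibitors lower the luminescence because luciferase stays unfolded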
HSF1 inh = HSF1 inhibition | NIH3T3-HGL HSE-luciferase, MG132-induced, luminescence 8 h; hits give low values | activity change, negative = inhibition, % at 7.5 µM (by protocol) | actives 0.77% (n = 300,000) | AID 2098;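 active = more than half of replicate wells show activity change below -50%, luminescence cut by over half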;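 note: luciferase reports HSF-1 transcriptional activity via heat shock element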
NALP1 inh = inhibitors of NALP1 inflammasome in yeast; actives 0.61% (n = 280,000); AID 2071; S. cerevisiae NALP1/ASC/caspase-1 growth, X-gal OD620, 72 h; inhibition, % at 10 µM; in the data active = inhibition mostly above about 24%, no sharp cut-off; inactive = mostly below about 32%
Numbers stand for hits; . = inactive; / = not tested or not shown. Hits are enriched below; roughly 3.8% of the tested compounds scored in any of these assays.

SMILES	HSF-1 act	pCIP destab	Hsp70 act	HSP90 inh	HSF1 inh	NALP1 inh
CCOc1ccc(-c2nc3ccccc3c(=O)o2)cc1	55.1	.	.	.	.	.
Cc1cccc(Nc2cc(C)c3c(O)cccc3n2)c1C	.	.	.	.	.	60
COCCN(CCOC)c1nc(-c2ccc(C)cc2)nc2ccccc12	192.8	.	/	.	.	.
O=C(CC1CCCCC1)NCc1ccccn1	.	.	.	.	-90	.
CCCc1cc(=O)n2[nH]c(-c3ccc(Cl)cc3)cc2n1	64	.	/	.	.	/
O=C(c1cc2ccccn2n1)N1CCN(Cc2ccccc2)CC1	.	.	/	/	.	34
CC(=O)Cn1cnc2c(cnn2-c2ccc(C)c(C)c2)c1=O	59.0	.	/	.	.	.
COCc1nc2sc3c(c2c(=O)[nH]1)CCCC3	.	.	.	.	.	.
Cc1ccc(S(=O)(=O)N2CCOCC2)cc1C(=O)NC1CCCC(C)C1C (configuration not stated)	.	/	/	/	.	/
O=C(O)COc1ccc2occ(C(=O)c3ccccc3)c2c1	.	.	.	.	.	.
CCOC(=O)COc1ccc2nsnc2c1	.	.	.	.	.	.
COC(=O)c1ccccc1NC(=S)N(Cc1ccc2c(c1)OCO2)Cc1cc2ccc(OC)cc2[nH]c1=O	90.1	.	.	.	.	.
COC(=O)CNc1c(-c2ccccc2)nc2ccc(Br)cn12	51.3	.	.	.	.	.
CC(C)c1ccc(C(O)Cc2nc3ccccc3n2C)cc1 (configuration not stated)	.	.	/	.	.	/
CSc1nnc([C@H](Cc2c[nH]c3ccccc23)NC(=O)OC(C)(C)C)o1	.	.	/	.	.	.
CCc1nc2sc3ccccc3c(=O)c2c(=O)n1Cc1ccco1	.	.	.	.	.	.
Clc1cc2nc(-c3cccnc3Cl)[nH]c2cc1Cl	54.8	.	/	.	.	.
COc1ccc(C(C#N)N2N=C(C)CC2c2ccccc2)cc1 (configuration not stated)	.	.	/	.	.	.
CCN(CC(=O)Nc1ccc(NC(C)=O)cc1)C(=O)CSc1nnc(-c2ccco2)n1CC	.	/	/	/	.	/
Cc1ccc(S(=O)(=O)N2CCN(CCNC(=O)C(=O)NCc3ccccc3)CC2)cc1	.	.	/	.	-87	.
COc1ccc(C(=O)N/N=C\C(C)=C\c2ccccc2)cc1OC	.	/	/	/	.	/
NC(=O)CSc1nnc(-c2ccccn2)n1Cc1ccco1	.	.	/	.	.	.
Cc1ccc(-c2cc(C(F)(F)F)c(C#N)c(SCC(=O)O)n2)cc1	57.6	.	.	.	.	.
CC(NC(=O)Cn1nc(C(=O)O)c2ccccc2c1=O)c1ccccc1 (configuration not stated)	52.4	.	.	.	.	.
CCOC(=O)N1CCN(C(=O)CN2C(=O)COc3ccc(S(=O)(=O)N4CCOCC4)cc32)CC1	58.3	.	/	.	.	.
SMILES	HSF-1 act	pCIP destab	Hsp70 act	HSP90 inh	HSF1 inh	NALP1 inh
N#Cc1ccc(Cl)cc1NC(=O)COC(=O)c1ccc(S(=O)(=O)N2CCCC2)cc1	55	.	.	.	.	.
C=CCN(C(=O)c1csnn1)C(C(=O)NC1CCCC1)c1ccc(F)cc1 (configuration not stated)	.	.	/	.	.	.
CN(C)c1ccc(NS(=O)(=O)c2cc(Cl)ccc2Cl)cc1	.	.	.	.	-56	.
Cc1ccc(Cl)c(OCC(=O)OC(C)C(=O)NC2CC2)c1 (configuration not stated)	.	/	/	/	.	/
COC(=O)C1=C(C)NC2=C(C(=O)CC(C)(C)C2)C1c1cn(Cc2ccc(Br)cc2)nc1-c1ccccc1 (configuration not stated)	74.1	.	.	.	.	.
CCN(CC(=O)N1CCN(Cc2ccccc2)CC1)S(=O)(=O)c1ccc(F)cc1	.	.	/	.	.	.
COc1cc(SC)ccc1C(=O)Nc1ccon1	.	.	.	.	.	.
CCc1ccc(C2NC(C(=O)O)CS2)cc1 (configuration not stated)	/	.	.	.	/	50
O=C(NCc1cccnc1)C(=O)Nc1cc2c3c(c1)CC(=O)N3CCC2	.	/	/	/	.	/
CC(C)CCN(CCC(C)C)C(=O)Cc1c(O)c2ccccc2[nH]c1=O	53	.	/	.	.	.
CCOC(=O)c1c(C(C)(C)C)oc2ccc(O)cc12	/	.	.	.	/	.
CC(C)Cc1nnc(NC(=O)CCC(=O)NC2CC2)s1	.	.	/	.	.	37.6
COc1cc(/C=N/N2CCN(C3c4ccccc4-c4ccccc43)CC2)cc(OC)c1OC	102.8	.	.	.	.	.
COc1ccc(CN2CCN(c3nc4ccccc4s3)CC2)cc1	.	.	/	.	.	.
CCOc1ccc(OCCSc2nc(N)cc(=O)[nH]2)cc1	.	.	/	.	.	.
COc1ccc(OCC(N)=O)cc1	.	.	.	.	.	39
Cc1ccc(-c2cnc(SCC(=O)N3CCCc4ccccc43)n2C)cc1	/	.	.	.	/	.
CCCc1[nH]nc2c1C(c1cc(OC)cc(OC)c1)C(C#N)=C(N)O2 (configuration not stated)	.	.	.	.	.	.
CCN1CCN(c2c(/C=C3\SC(=S)N(Cc4ccco4)C3=O)c(C)c(C#N)c(=O)n2C)CC1	.	.	/	.	.	/
COc1ccc(OC)c(NC(=O)c2ccccc2OC(C)=O)c1	.	/	/	/	.	/
Cc1cc(C)n2nc(-c3ccc(Cl)cc3)cc2n1	.	.	/	.	.	.
Cc1ccc(S(=O)(=O)NCc2ccccc2)cc1C(=O)N(C)Cc1ccccc1F	.	.	/	.	.	.
Cc1cc2oc(=O)cc(COC(=O)c3n[nH]c4ccccc34)c2cc1C	51	.	.	.	.	.
Cc1cccc(NC(=O)CC23CC4CC(C2)CC(n2nnc(C)n2)(C4)C3)c1	.	.	.	.	.	.
O=C1CC(c2ccccc2Cl)CC(O)=C1C=Nc1ccccc1 (configuration not stated)	152	.	.	.	.	.
Cc1ccc2nc(NCc3ccccc3)c(C=O)c(=O)n2c1	90	.	.	.	.	.
COc1ccc(-c2cc(CCCC(=O)NCCc3ccc(OC)cc3OC)no2)cc1	62	.	.	.	.	.
Cn1c(CN2CCN(c3ccc(Cl)cc3)CC2)nc2ccccc21	64	.	.	.	.	.
Cc1occc1C(=O)N1CCCC(Nc2ccc(C(C)C)cc2)C1 (configuration not stated)	.	.	/	.	.	.
